Source: PubChem BioAssay
HP1b binding inh – HP1-beta chromodomain-methylated histone interaction inhibition; hit rate 0.56% among 390,000; AlphaScreen HP1-beta / biotin-H3K9me3 peptide binding; P83916; Potency, µM (titrated, usually from 114 µM), without a hit: at the top dose activity change, negative = inhibition, hits mostly inhibitors; also: nearly all actives have a fitted effect of over 70% in size
Target sequence (P83916 whole entry, looked up): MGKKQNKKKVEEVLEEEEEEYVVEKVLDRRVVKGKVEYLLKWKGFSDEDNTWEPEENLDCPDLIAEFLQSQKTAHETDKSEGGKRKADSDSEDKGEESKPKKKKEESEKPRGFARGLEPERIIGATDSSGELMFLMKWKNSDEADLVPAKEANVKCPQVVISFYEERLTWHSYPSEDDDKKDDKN
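AlphaScreen: HP1-beta (50 nM) preformed 30 min with biotin-H3(1-18)K9me3 peptide (50 nM) in PBS pH 7.4, 0.01% Tween-20. Compound added for 30 min at RT, then streptavidin donor/nickel chelate acceptor beads (10 ug/mL) for 30 min.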
Sfp PPTase inh – blocks B. subtilis Sfp PPTase activity; Q9F4F7; hit rate 3.5% among 310,000; Potency, µM, for the others: largest response in the series, negative = inhibition, usual class: inhibitors; Biochemical Sfp PPTase activity, qHTS; AID 1490;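 also: the enzyme is Sfp with the accession as filed and its product quenches rhodamine fluorescence; 0% = enzyme reaction without inhibitor and -100% = no enzyme wells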
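Reaction rates are the 30-min fluorescence difference (ex 525, em 598 nm) in wells containing 15 nM Sfp, 5 uM rhodamine-CoA and 12.5 uM BHQ-2-YbbR at pH 7.6 with 10 mM MgCl2.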
BAZ2B block – blocks human BAZ2B; hit rate 4.4% among 360,000; Potency, µM (series often up to 114 µM), for the others: at the highest dose activity change, negative = inhibition, hits mostly inhibitors; Q9UIF8; AlphaScreen BAZ2B-H3K14Ac peptide displacement; also: % is scaled to controls: 0 for no effect and ±100 for the full control effect; nearly all actives have a fitted effect of over 60% in size
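AlphaScreen displacement of biotin-H3(5-23)K14Ac peptide (50 nM final) from BAZ2B (50 nM final) in PBS pH 7.4, 0.01% Tween-20; complex preformed 30 min RT, then compounds (top 110 uM) 30 min RT, beads 20 min dark.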
PLK1 PBD block – PLK1 (human) polo-box domain binding inhibition | hit rate 2.8% among 360,000 | Plk1 PBD binding of FITC phosphopeptide, fluorescence polarization | Potency, µM, for the others: max response, negative = inhibition, usual class: inhibitors | P53350; also: series mostly up to about 57 µM; % is scaled to controls: 0 for no effect and ±100 for the full control effect; nearly all actives have a fitted effect of over 65% in size
JMJD2A Tudor – JMJD2A Tudor domain (human) inhibition. O75164. AlphaScreen JMJD2A-Tudor / H3K4me3 peptide binding. Potency, µM (highest dose often 114 µM), without a hit: top-dose activity change, negative = inhibition, usual class: inhibitors. hit rate 4.4% among 390,000; also: % is scaled to controls: 0 for no effect and ±100 for the full control effect; nearly all actives have a fitted effect of over 50% in size
G9a inh – blocks human histone lysine methyltransferase G9a; Q96KQ7; G9a H3K9 monomethylation, AlphaScreen, 2 h; Potency, µM (titrated, usually from 102 µM), inactives show at the top dose activity, negative = inhibition, usual class: inhibitors; hit rate 8.8% among 350,000; AID 504332; also: % is scaled to controls: 0 for no effect and ±100 for the full control effect; nearly all actives have a fitted effect of over 75% in size
Target sequence (Q96KQ7 913-1193 limits assumed): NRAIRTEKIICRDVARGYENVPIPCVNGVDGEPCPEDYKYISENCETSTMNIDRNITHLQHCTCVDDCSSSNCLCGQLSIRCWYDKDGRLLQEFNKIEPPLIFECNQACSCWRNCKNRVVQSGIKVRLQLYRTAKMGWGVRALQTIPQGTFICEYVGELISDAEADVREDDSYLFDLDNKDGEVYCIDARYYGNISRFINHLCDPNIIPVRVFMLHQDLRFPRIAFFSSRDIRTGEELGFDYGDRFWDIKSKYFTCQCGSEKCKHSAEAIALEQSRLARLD
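Quantitative HTS format: methyltransferase activity on a biotin-tagged H3K9 peptide is measured by AlphaScreen, using a rabbit anti-monomethyl-H3K9 antibody with streptavidin donor and anti-IgG acceptor beads. Final levels are 20 nM enzyme, 500 nM peptide, 20 uM SAM; 2 h RT.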
* marks the source's active call; other numbers are inactive results; ? = inconclusive; . = no result given; [ ] = remark or other dose. Rows were chosen to be rich in hits. Some 12% of all compounds tested hit in one or more screens of this group. Calls follow the shape of the dose curve; as a rule, active = well fitted curve in the direction sought with a large enough effect; inconclusive = small, poorly fitted or top-dose-only effect, or another doubt; inactive = no such curve, though single readings can be large; an effect the other way counts as inactive or inconclusive. Potency is read from the fitted curve at half-maximal effect.

SMILES | HP1b binding inh | Sfp PPTase inh | BAZ2B block | PLK1 PBD block | JMJD2A Tudor | G9a inh
CCOc1ccc(C2C=C(c3ccc(C)cc3)Nc3ncnn32)cc1 (stereo unspecified) | . | -30% | 12% | . | . | 28µM*
CCC(Sc1nnc(-c2ccc(OC)cc2)c(-c2ccc(OC)cc2)n1)C(=O)Nc1cccc(OC)c1 (stereo unspecified) | 2% | . | -22% | . | -26% | ?
O=C1CCC(C(=O)N2CCc3c(Cl)cccc3C2)CN1CCCN1CCOCC1 (stereo unspecified) | 37% | 14% | -12% | 2% | -1% | 40µM*
C=C1CCN(C(Cc2ccccc2)C(=O)O)S(=O)(=O)c2ccccc21 (stereo unspecified) | 35% | 19% | . | . | 1% | .
COc1ccc(-c2c3c(nc4sc(C(=O)Nc5cc(C)on5)c(N)c24)CCC3)cc1 | 73% | -10% | 15% | 2% | 3% | 2%[12.7 µM]
COC(=O)c1[nH]c2cc(OC)ccc2c1NC(=O)CCN1CCCC(C)(C)C1 | 9% | 13% | -5% | -7% | -5% | 56µM*
N#C/C(=C/c1cc(Cl)c(O)c(Cl)c1)C(=O)N1CCCCC1 | 26% | 3% | -4% | -7% | -14% | 27%[59 µM]
CCCCn1nc(-c2ccccc2)c2nc3ccccc3nc21 | . | -7% | 124% | . | . | .
Cc1cc2oc3c(c(=O)c2cc1C)C1(C(=O)N(C)c2ccccc21)N(CCO)C3=O (stereo unspecified) | 4% | . | -12% | . | -12% | -4%[59 µM]
CCc1ccc(C(=O)c2cc3ccc(O)cc3oc2=O)cc1 | 27% | 11% | -35% | -5% | -5% | 2%
Cc1c(C)n(CC(O)CN(CCO)CCO)c2ccccc12 (stereo unspecified) | 1% | 11% | -32% | 0% | ? | -12%[59 µM]
CCc1c(C(=O)NCCc2ccc(N3CCCCC3)cc2)[nH]c2ccc(Cl)cc12 | . | . | . | . | . | 28µM*
COc1ccccc1CNc1nc(C)c(C(=O)N(C)C)s1 | ? | 45µM* | -22% | 24µM* | -6% | 14µM*
Cc1nn(-c2ccccc2)c2c1N(CCCC(=O)NCc1ccc(N(C)C)cc1)C(=O)CS2 | -18% | . | ? | . | 56µM* | ?
CCOC(=O)c1ccc(NC(=O)c2cccc(S(=O)(=O)N3CCOCC3)c2)cc1 | 5% | 13% | . | -23% | -18% | -2%[59 µM]
Cc1ccc(C(C)C)c(OCC#CCN2CCOCC2)c1 | ? | ? | 50µM* | -8% | 22µM* | 7.9µM*
Cc1[nH]c2ccccc2c1CC#N | 29% | 4% | -10% | -5% | -12% | -7%[59 µM]
CO[C@@H]1COC(=O)C/C=C\[C@@H](C)[C@@H]2C=C[C@H](O)[C@@H](COC(=O)CCC[C@H]1C)O2 | . | -2% | . | . | . | .
COc1ccc(NS(=O)(=O)c2ccc(I)cc2)cc1N1CCN(C)CC1 | . | -12% | . | . | . | .
Cc1ccc(C(=O)NNC(=O)Cn2ccc(C(F)(F)F)n2)o1 | 14% | . | -2% | -1% | -1% | -7%[0.501 µM]
Cc1ccc(C)c(OC2=NS(=O)(=O)c3ccccc32)c1 | 4% | 4% | -2% | 12µM* | -19% | .
Cc1ccc(S(=O)(=O)N/N=C/c2cccn2-c2ccc(Cl)cc2)cc1 | ? | -9% | -2% | -3% | 56µM* | 110%[59 µM]
O=C(N/N=C/c1cccc2nccnc12)c1ccncc1 | 37% | ? | 18µM* | -2% | 56µM* | 17%
CCOc1ccc(NC(=O)CN2C(=O)COc3ccc(S(=O)(=O)NC4CCCC4)cc32)cc1 | 12% | . | 2% | . | -17% | 2%[59 µM]
Cc1ccccc1NC(=S)NNC(=O)c1cccnc1 | -3% | -8% | -2% | -6% | 22µM* | 1.8µM*
SMILES | HP1b binding inh | Sfp PPTase inh | BAZ2B block | PLK1 PBD block | JMJD2A Tudor | G9a inh
Cc1occc1C(=O)Nc1cccc2ccccc12 | 5% | -9% | -31% | -6% | -15% | 11µM*
CC(=O)CCC(=O)N1CCCC(N2CCN(c3cccc(Cl)c3)CC2)C1 (stereo unspecified) | 13% | 13% | -25% | -15% | -5% | 19%
S=c1[nH]nc(-c2ccc3ncccc3c2)n1-c1ccc2c(c1)OCCO2 | 1% | 79µM* | -16% | -9% | ? | 2.2µM*
CNCCCOc1cccc(Oc2ccccc2)c1 | 8% | -14% | 50µM* | -2% | 1.6µM* | .
COc1ccc(-n2c(=O)c3ccccc3n(CC(=O)Nc3cccc(OC)c3)c2=O)cc1 | -7% | 16% | 7% | -21% | -4%[11.4 µM] | -32%
CCCCC1(C)OC(=O)C(=Cc2ccc(N(CC)CC)cc2)C(=O)O1 (stereo unspecified) | 12% | -7% | 56µM* | ? | ? | 71µM*
O=C(Nc1nc(=S)ss1)c1c(F)cccc1F | 46% | 22µM* | -20% | -4% | 5% | 18µM*
CCC(=O)Nc1ccc(C(=O)NNC(=O)c2cccs2)cc1 | 19% | 4% | 0% | 0% | -13% | 0.2µM*
N#Cc1cccc(-c2ccc3ncnc(NCc4ccccc4)c3c2)c1 | . | 8% | . | . | . | 4%[0.501 µM]
Cc1[nH]n(-c2ccccc2)c(=O)c1N=Nc1cccc(Cl)c1 | ? | 17% | 22µM* | 2% | ? | .
CC1(C)CC(=O)c2sc(NS(=O)(=O)c3ccc(Br)cc3)nc2C1 | 28% | -3% | -9% | -10% | -6% | 50µM*
COc1cccc2sc(Nc3nc(-c4ccccn4)cs3)nc12 | . | -20% | 50µM* | . | . | -10%
Cn1nc([N+](=O)[O-])nc1S(C)(=O)=O | 18%[57 µM] | 10% | ? | -16% | -23% | 56µM*
CCOc1cccc(/C=C/c2ccc3cccc(O)c3n2)c1O | 22% | 79µM* | -25% | -15% | -25% | -14%
COc1ccccc1-c1nc(C#N)c(N2CCN(c3ccccc3)CC2)o1 | ? | 11% | 11µM* | -12% | ? | ?
COC(=O)\C(C(C)=O)=C(/C=C/C=C/C=C/N(C)C)N(C)C | ? | -18% | 18µM* | 70% | 11µM* | 32µM*
